The record followed here is PubChem BioAssay (NCI).

The panel holds about 83,000 compounds, 20% with a hit somewhere; the sample as a whole holds those more often.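 Values shown are percent growth following 48 h exposure of cells in 96-well plates to a single concentration of compound; below 10 was considered active.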 A number with no mark means an inactive call. Calls of active or inactive are those of the source.

The assay concerns SK-OV-3 ovarian. Description: NCI-60 one-dose screen, 48 h (100 = growth as untreated, 0 = no growth, -100 = all killed). The note with it: 10 µM unless noted.
Consider `O=C(Nc1nc2ccc(C(=O)N3CCN(/C=C/c4ccccc4)CC3)cc2s1)c1ccc(NCCc2ccccc2)c([N+](=O)[O-])c1`, for which the growth is 62.9%.

With `COC12C=C/C(=C(/C(=O)OCc3ccncc3)C(=O)CCCCCCCCC3(OC)C=C/C(=C(/C(=O)OCc4ccncc4)C(=O)CCCCCCCC1)O3)O2`, the growth is 40.1%.

On to `Cc1ccc2c(n1)C(=O)C(Br)=C(C1CCCC1)C2=O`, for which the growth is 88.7%.

Take `C#COc1cccc(Nc2c(C#N)cnc3ncc(NC(=O)CCl)cc23)c1`: the growth is 60.4% [6.25 µM].

With `COc1cc(-c2csc(NC(=O)c3ccc(N4CCOCC4)c(C(F)(F)F)c3)n2)cc(OC)c1OC`, the growth is 74.5%.

Take `CC/C=C\C[C@H](O)C/C=C1/C(=O)C=C[C@@H]1C/C=C\CCCC(=O)N(C)C`: the growth is 21.8%.

Take `Oc1c(I)cc(I)cc1CNCCN(Cc1ccccn1)Cc1ccccn1`: the growth was -74.7% (active).

Regarding `CC1=C([Se]CC(OC(=O)CC[Se]c2ccccc2)C(=O)NC(C)(C)C)C(=O)c2ccccc2C1=O` (stereo not given), the growth is -98.3% (active).

Take `Cc1cn(-c2cc(NC(=O)c3cncc(C#Cc4cnc(N)c5ncccc45)c3)cc(C(F)(F)F)c2)cn1`: the growth was 106%.

For the compound `CC(C)c1ccc(-n2c(=S)[nH]c3sc4cc(O)ccc4c3c2=O)cc1`, the growth was 112%.

In the case of `COc1ccccc1CNc1c2ccccc2nc2ccccc12`, the growth was 61.4%.

As for `COC(=O)c1nc(-c2ccccc2)oc1S(=O)(=O)Cc1ccccc1`, the growth was 97.6%.

For `O=C1/C(=C/c2ccccc2Br)COc2ccc(O)cc21`, the growth was 128%.

For `C/C(Cc1ccc(Cl)cc1)=C(\c1ccc(O)cc1)c1ccc(Cl)cc1`, the growth was 112%.

Consider `COC12C=C/C(=C(/C(=O)OCc3ccncn3)C(=O)CCCCCCCCC3(OC)C=C/C(=C(/C(=O)OCc4ccncn4)C(=O)CCCCCCCC1)O3)O2`, for which the growth is 52.8%.

Turning to `CCc1ccccc1-n1c(-c2ccc(OC)cc2)cc(-c2ccc(OC)cc2)c(C#N)c1=O`, the growth is 54%.

As for `COCCn1cc(-c2csc(-c3cn(C)c4ccc(Br)cc34)n2)c2cccnc21`, the growth was 71.9%.

Regarding `C=CCc1c(O)c(C(=O)/C=C/c2ccccc2)c(OC)c2ccoc12`, the growth is 74.4%.

`COc1cc(-c2nc3sccn3c2-c2ccnc(NCCNS(=O)(=O)c3ccccc3)n2)ccc1F`: the growth is 52.5%.

With `O=c1c2cnn(-c3ccccc3)c2n2c(CN3CCOCC3)nnc2n1-c1ccccc1`, the growth is 88.2%.

As to `O=C1C(Cl)=C(Nc2ccc(S(=O)(=O)N3CCOCC3)cc2)C(=O)c2ccccc21`, the growth was 81.3%.

Take `O=C(COc1ccc(-c2nc3cc(Cl)c(Cl)cc3[nH]2)cc1)N=Nc1c(O)[nH]c2ccc(Cl)cc12`: the growth is 84.5%.

Turning to `CC1CCc2c(C(=O)Nc3ncc(Cc4cccc([N+](=O)[O-])c4)s3)csc2C1` (stereo not given), the growth is 21.6%.

As to `CC(C)(Sc1cc(C(C)(C)C)c(O)c(C(C)(C)C)c1)Sc1cc(C(C)(C)C)c(OC(=O)CCCC(=O)O)c(C(C)(C)C)c1`, the growth is 91.6%.

Turning to `CCSc1oc(-c2ccccc2)nc1[P+](c1ccccc1)(c1ccccc1)c1ccccc1`, the growth was -16.1% (active).

As to `C#CCOC(=O)/C=C/c1cn(-c2ccccc2)nc1-c1ccc(OC)cc1`, the growth was 89.3%.

With `Cc1ccc(CNc2ccc3nc(CCC4CCCCC4)[nH]c3c2)cc1`, the growth is 60.3%.

In the case of `CCn1c(SCC(=O)N/N=C(\C)c2ccc(Cl)cc2)nc2c1c(=O)n(C)c(=O)n2C`, the growth is 109%.

Regarding `COc1ccc(\C=N/N=C(N)/C(N)=N\N=C/c2ccc(OC)cc2)cc1`, the growth was 96.1%.

With `c1cc2c(ccc3[nH]c(-c4ccc5[nH]ncc5c4)c4c(c32)CCCC4)n1`, the growth is 63.4%.

On to `Cc1ccc2c(Cn3cc(CSc4nc5ccccc5o4)nn3)cc(=O)oc2c1`, for which the growth was 81%.

On to `C=C(C)[C@@H]1CCC[C@]2(COS(=O)(=O)c3ccc(C)cc3)CC[C@]3(C)[C@@H](CC[C@@H]4[C@@]5(C)CCCNC(C)(C)[C@@H]5CC[C@]43C)[C@@H]12`, for which the growth was 98.7%.

For the compound `COC(=O)c1c(C)c2n(c1C)C(=O)C(c1ccccc1)=C2`, the growth was 80.8%.

Take `COc1cc2cc(NCc3cccc(Cl)c3)nc(C)c2cc1OC`: the growth is 56.9%.

For the compound `CCN(CC)Cc1cc(C=C2C(=O)NC(=S)NC2=O)cc(OC)c1O`, the growth was 111%.

`Cc1cc(=O)oc2cc(OCc3nn4c(Nc5nc6ccccc6s5)c(-c5ccccc5)nc4s3)ccc12`: the growth is 92%.

With `COc1ccc(C(=O)N2c3ccccc3Sc3ccccc32)c(OC)c1`, the growth was 36.9%.

In the case of `Cc1c(-c2ccc(O)cc2)n(Cc2ccc(OCCN3CCCCCC3)cc2)c2ccc(O)cc12`, the growth is 81.3%.

In the case of `Cc1ccc(Nn2c(SCC(=O)Nc3nc(-c4ccccc4)cs3)nc(C)c2C)cc1`, the growth was 64.1%.

Take `CC(C)c1ccc(C(=O)Nc2nc3ccc(O)c(CN(C)C)c3s2)cc1`: the growth was 90.8%.
